# Measured values: PMC5540273 (PLoS ONE, 2017)
# Assays:
# Conditions in all cases: concentration: 1 μM, replicates: in singlicate; n = 1
# CSNK2A2 = system: CSNK2A2
# CTK = system: T1, CTK
# T1 construct: gene MATK
# DAPK1 = system: DAPK1
# DAPK2 = system: DAPK2
# DAPK3 = system: DAPK3
# DCAMKL1 = system: T2, DCAMKL1
# T2 construct: gene DCLK1
# DCAMKL2 = system: T3, DCAMKL2
# T3 construct: gene DCLK2
# DCAMKL3 = system: T4, DCAMKL3
# T4 construct: gene DCLK3
# DDR1 = system: DDR1
# DDR2 = system: DDR2
# DLK = system: T5, DLK
# T5 construct: gene MAP3K12
# DMPK2 = system: T6, DMPK2
# T6 construct: gene CDC42BPG
# DMPK = system: DMPK
# DRAK1 = system: T7, DRAK1
# T7 construct: gene STK17A
# DRAK2 = system: T8, DRAK2
# T8 construct: gene STK17B
# DYRK1A = system: DYRK1A
# DYRK1B = system: DYRK1B
# DYRK2 = system: DYRK2
# EGFR = system: EGFR
# EIF2AK1 = system: EIF2AK1
# 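Note: KINOMEscan kinase panel screen.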
Structure (SMILES),%Inh (CSNK2A2),%Inh (CTK),%Inh (DAPK1),%Inh (DAPK2),%Inh (DAPK3),%Inh (DCAMKL1),%Inh (DCAMKL2),%Inh (DCAMKL3),%Inh (DDR1),%Inh (DDR2),%Inh (DLK),%Inh (DMPK2),%Inh (DMPK),%Inh (DRAK1),%Inh (DRAK2),%Inh (DYRK1A),%Inh (DYRK1B),%Inh (DYRK2),%Inh (EGFR),%Inh (EIF2AK1)
FC(F)(F)c1ccc(-c2ncn(CCCN3CCOCC3)c2-c2ccncc2)cc1 [SB-217780],5%,0%,14%,5%,15%,13%,35%,4%,5%,0%,0%,1%,28%,15%,6%,6%,0%,25%,19%,10%
Nc1ncnc2c1ncn2-c1ccc(Cl)cc1 [AH2635],1%,0%,0%,0%,0%,10%,0%,0%,0%,21%,27%,12%,0%,17%,0%,0%,0%,2%,15%,0%
COc1cc(Nc2nccc(N3CCC(NC(=O)C(C)c4ccc(Cl)cc4)C3)n2)cc(OC)c1OC (centres unmarked) [GSK1379757],0%,0%,0%,0%,0%,11%,0%,0%,0%,6%,29%,8%,0%,0%,0%,9%,0%,0%,23%,0%
Cl.NS(=O)(=O)c1cccc(Nc2cc(-c3ccc(F)cc3)n[nH]2)c1 [GW824645],20%,19%,0%,0%,0%,15%,44%,0%,0%,45%,0%,0%,1%,0%,0%,0%,0%,24%,0%,0%
COc1cc2ncn(-c3cc(OCc4ccncc4)c(C(N)=O)s3)c2cc1OC [GSK336313],29%,0%,8%,0%,10%,4%,0%,55%,0%,0%,0%,12%,0%,0%,0%,13%,19%,23%,24%,0%
Cc1nc(N(C)[C@H]2CN(C(=O)CC#N)CC[C@H]2C)c2cc[nH]c2n1,6%,19%,0%,13%,0%,6%,0%,63%,28%,2%,0%,5%,0%,0%,0%,0%,0%,7%,0%,0%
Cn1c(=O)c(F)c(Nc2ccc(I)cc2F)c2c(=O)n(OC[C@H](O)CO)cnc21,0%,0%,0%,0%,13%,13%,20%,20%,0%,25%,0%,20%,17%,0%,10%,0%,0%,0%,3%,0%
Nc1nccc2scc(-c3ccc4c(c3)CCN4C(=O)Cc3ccccc3)c12 [GSK2576924],13%,0%,12%,3%,21%,16%,0%,27%,43%,3%,7%,22%,0%,1%,0%,0%,19%,20%,21%,0%
COc1ccc(-c2coc3ccc(-c4nnc(SCc5cccc(C#N)c5)o4)cc23)cc1,28%,0%,29%,0%,0%,35%,0%,0%,0%,3%,1%,0%,0%,2%,7%,5%,0%,2%,0%,30%
Nc1n[nH]c2nnc(-c3ccccc3)c(-c3ccccc3)c12 [GW554060],0%,0%,0%,0%,19%,1%,0%,0%,28%,22%,25%,0%,0%,0%,0%,23%,0%,20%,36%,0%
